Results taken from ChEMBL document CHEMBL4513216, “Probing the Open Global Health Chemical Diversity Library for Multistage-Active Starting Points for Next-Generation Antimalarials” (ACS Infect Dis, 2020).
Screen size: about 69,000 compounds; about 8,600 (12%) showed an effect of 50% or more. The sample holds strong results, similar compounds and a random draw of the others, so the mix is not that of the screen.

system: Plasmodium berghei; test: Screen against P. berghei liver stage (PbLuc), transformed with Luciferase, at 10uM; type: functional, HepG2; details: tested at 10 uM

Structure (SMILES) | INHIBITION
CC(Cc1ccc(C(F)(F)F)cc1)C(=O)N1CCCS1(=O)=O (stereo not drawn) | -33.4%
Cn1ccc(C(=O)N2CCN(c3ccccn3)CC2)cc1=O | 36.1%
CCc1nc(NCCn2cccn2)c2c(n1)c(C)nn2C | 19.3%
CCCc1cncnc1N1CCC(NCc2cc3ccccc3[nH]2)CC1 | 88.2%
CCc1ccc(CN(C)C(=O)C2CC(=O)N(c3cccc(O)c3)C2)nc1 (stereo not drawn) | 32.1%
COc1cc(OC)cc(C(=O)N(C)Cc2nnc3ccccn23)c1 | -6.14%
Cc1ccccc1N1CC2(CCN(Cc3nccn3C)C2)CC1=O (stereo not drawn) | 25.2%
Cc1cccc(NCC(=O)Nc2cc(F)ccc2F)c1C(N)=O | -33.7%
COc1cc(N2CCCC3(CCN(c4cncnc4)C3=O)C2)ncn1 (stereo not drawn) | 53%
CC(=O)NCC(=O)N1CCC2(COCc3c(C)nc(N(C)C)nc32)C1 (stereo not drawn) | -13.2%
CN1CCN(C(=O)c2n[nH]c3c2CN(C2CCOC2)CC3)CC1 (stereo not drawn) | 22.3%
CC(C)c1ccc(/C=C/CC(=O)NC2CCN(C(N)=O)C2)cc1 (stereo not drawn) | 36.5%
Cc1cnn(CCC(=O)N2CCCC(c3nc(C)c(C)s3)C2)c1 (stereo not drawn) | -7.35%
CCN(C(=O)c1ccc2nnc(C3CCN(C(C)=O)C3)n2c1)C(C)C (stereo not drawn) | 50.3%
CCc1nc(CN(C(C)=O)C2CCN(Cc3ccccc3F)C2)no1 (stereo not drawn) | -11.4%
O=C(COCC1CC[C@H]2[C@H](CCN2c2ncccn2)O1)N1CCCC1 (stereo partly drawn) | 7.31%
O=C(NCCn1nc(C2CCNC2)c2cccnc21)c1ccccn1 (stereo not drawn) | 3.91%
O=C([C@@H]1CCO[C@@H]2CCN(Cc3ccsc3)C[C@@H]21)N1CCCC1 | 38.1%
COCCN1CCCC2(CCN(Cc3noc(C4CCCC4)n3)C2)C1=O (stereo not drawn) | 9.56%
CN(C)c1ccc(CC2CCN(c3cnccn3)CC2)nn1 | -18.8%
Cc1cc(NC(=O)CNCc2csc(-c3cnccn3)n2)ccc1Cl | 52.2%
CCc1nnc2n1CCN(C(=O)c1csc(-c3cnn(C)c3)n1)C2 | 29.7%
Cc1nc(N2CCN(C)CC2)ncc1C(=O)N1CC[C@](C)(O)[C@H](C)C1 | -10.2%
Cc1nn(C)c2cnn(Cc3ccc(C(=O)NCC4CC4)o3)c12 | 38.3%
COCC1CN(C(=O)c2ccoc2C)Cc2nccn2C1 (stereo not drawn) | 35.3%
NC(=O)CN1CCC(OCc2ccc(Cl)c(Cl)c2)CC1 | 33.1%
CNS(=O)(=O)CC(=O)N1CCC(c2cc3ccccc3[nH]2)CC1 | 18.6%
c1cc(CN2CCc3nc(N4CCOCC4)nc(NC4CC4)c3C2)co1 | -15.3%
